Assay outcomes deposited in PubChem BioAssay by several laboratories.
A selection: hits, their analogues and other compounds. The true share with any hit is near 3.4%.
hgDAF12 agonist = H. glycines DAF-12 receptor agonists, primary screen, cell-based, luminescence, HEK293, GAL4 fusion, UAS-luciferase. AID 687014, 2013. activation, % at 6.8 µM. 370,000 tested, 1.8% active. HEK293 GAL4-hgDAF12 UAS-luciferase reporter, agonist luminescence; normalized to butyrate control. Nuclear hormone receptor DAF-12 (Heterodera glycines), GAL4 fusion;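 active = activation above a cutoff set at the mean of all screened compounds plus 3 SD, cut at about 10% in these data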;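 also: 0% = DMSO wells and 100% = sodium butyrate wells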
hcDAF12 agonist = H. contortus DAF-12 nuclear receptor activators, primary screen, cell-based, luminescence, HEK293, lit1-tk-luc reporter; HEK293 hcDAF-12 lit1-tk-luc reporter; 0% DMSO, 100% Δ7-dafachronic acid; activation, % at 6.8 µM; 370,000 tested, 1.4% active; AID 652067, 2013;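 active = activation above the mean of all tested compounds plus 3 SD, cut at about 5.5% in these data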;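 also: 100% = response to 3 µM Δ7-dafachronic acid high control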
ssDAF-12 act = S. stercoralis DAF-12 nuclear receptor activators, primary screen, cell-based, luminescence, HEK293, GRIP1 co-expression, lit1-tk-luc | HEK293 ssDAF-12/GRIP1 lit1-tk-luc reporter; % of 3 µM dafachronic acid response | 370,000 tested, 1% active | Nuclear hormone receptor DAF-12 (Strongyloides stercoralis) | AID 652126, 2013 | activation, % at 6.8 µM;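 active = activation above the mean over all tested compounds plus 3 SD, cut at about 0.9% in these data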;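 also: 0% = DMSO-only wells and 100% = 3 µM delta7-dafachronic acid wells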
APP 5'UTR act = activators of APP 5'UTR luciferase reporter, primary screen, SH-SY5Y cells; 190,000 tested, 1% active; SH-SY5Y APP 5'UTR luciferase reporter, luminescence; zero percent = DMSO vehicle wells; AID 1276, 2008; activation, % at 2 µM;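 active = activation above a set limit, based on mean plus 3 SD of controls, cut at about 140% in these data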
NF-kB neuron act = activators of NF-kB expression in neurons, primary screen, cell-based, HTS; AID 1239, 2008; 190,000 tested, 1.6% active; human neuronal cells, NF-kB reporter expression; active compounds read high; fold change at 12.5 µM; in the data active = fold change above about 3.3
The depositor's hits bear a star.

Results for Cc1ccc(NC(=O)[C@H](C)NC(=O)C2CCN(C(=O)[C@@H](N)C(C)C)CC2)cc1 ?
hgDAF12 agonist: 1; hcDAF12 agonist: 1; ssDAF-12 act: -1

Results for O=C(c1cc(-c2ccccc2)on1)N1CCN(c2ccccc2)CC1 ?
hgDAF12 agonist: 0; hcDAF12 agonist: -1; ssDAF-12 act: -1

What do the screens show for `O=C(OC12CCCN(C1)/C(=C/c1ccccc1)C2)C1CCCCC1` (stereo not drawn)?
hgDAF12 agonist: -1; hcDAF12 agonist: -1; ssDAF-12 act: -1

What do the screens show for `O=C(CSc1cccc2cccnc12)N1CCCC1`?
hgDAF12 agonist: -3; hcDAF12 agonist: -1; ssDAF-12 act: -2; APP 5'UTR act: -28; NF-kB neuron act: 5*

Results for COc1ccc(C(=O)Nc2ccc3ccccc3c2)cc1OC ?
hgDAF12 agonist: 12*; hcDAF12 agonist: 2; ssDAF-12 act: 0

Results for O=C(NNC(=S)Nc1ccccc1Cl)c1ccccc1Br ?
hgDAF12 agonist: 11*; hcDAF12 agonist: 4; ssDAF-12 act: 0

How did CCC(CO)Nc1ccn2nc(-c3cccc(Cl)c3)cc2n1 (stereo not drawn) do in these assays?
hgDAF12 agonist: 13*; hcDAF12 agonist: 4; ssDAF-12 act: 0

How did COC(=O)[C@]12C[C@H](CC(=O)NCCC(C)C)C(=O)N(Cc3ccco3)C1=C[C@H](C(C)C)O[C@@H]2C1CC1 do in these assays?
hgDAF12 agonist: 4; hcDAF12 agonist: -3; ssDAF-12 act: -1

Results for O=C(O)C1C=CCC(C(=O)O)C1 (stereo not drawn) ?
hgDAF12 agonist: 0; hcDAF12 agonist: 0; ssDAF-12 act: 2.4*

How did Cc1ccc2oc(-c3cccc(NC(=O)c4ccccn4)c3)nc2c1 do in these assays?
hgDAF12 agonist: 9; hcDAF12 agonist: 3; ssDAF-12 act: -1

Results for Clc1cccc(CSc2ncnc3sc4c(c23)CCCC4)c1 ?
hgDAF12 agonist: 1; hcDAF12 agonist: 0; ssDAF-12 act: -1

How did c1ccc(OCCSc2nnnn2C2CCCCC2)cc1 do in these assays?
hgDAF12 agonist: 13*; hcDAF12 agonist: 5; ssDAF-12 act: 0; APP 5'UTR act: 142*

What do the screens show for `O=C(c1ccncc1)N(c1ccc(N2CCOCC2)cc1)C(c1ccccc1)c1nc2ccccc2[nH]1` (stereo not drawn)?
hgDAF12 agonist: 13*; hcDAF12 agonist: 6.2*; ssDAF-12 act: 0

How did O=C1c2ccccc2CN1c1ccccc1 do in these assays?
hgDAF12 agonist: 6; hcDAF12 agonist: 2; ssDAF-12 act: -1

How did COc1ccc(CC(=O)OCC(=O)c2c[nH]c3ccccc23)cc1 do in these assays?
hgDAF12 agonist: 0; hcDAF12 agonist: 2; ssDAF-12 act: 0

What do the screens show for `Cc1ccc(NC2=CC(=O)C(=O)c3ccccc32)cc1`?
hgDAF12 agonist: 6; hcDAF12 agonist: 5; ssDAF-12 act: 0; APP 5'UTR act: 30; NF-kB neuron act: 2

What do the screens show for `Cc1cc(OCc2cc(C(=O)N(C)Cc3ccccn3)no2)cc(C)c1Cl`?
hgDAF12 agonist: 11*; hcDAF12 agonist: 1; ssDAF-12 act: 0

What do the screens show for `Nc1c(C(=O)c2ccc(Cl)cc2)sc2nc3c(cc12)CCC3`?
hgDAF12 agonist: 6; hcDAF12 agonist: 0; ssDAF-12 act: -1; APP 5'UTR act: 135*; NF-kB neuron act: 1.1

Results for CCOC(=O)[C@@]12CCCC3=C1N(CCC3)C(=O)[C@H]2CC(=O)NCc1ccccc1 ?
hgDAF12 agonist: -1; hcDAF12 agonist: -2; ssDAF-12 act: -1
